Rv3671c inh = inhibitors of M. tuberculosis serine protease Rv3671c; inhibition, % at 5.96 µM; 320,000 compounds, 0.048% hits; in the data active = inhibition above about 38%;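 note: extracellular domain of Rv3671c used as enzyme; 0% = enzyme with DMSO and 100% = no enzyme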
Target sequence (P9WHR9 whole entry, looked up, the tested form may be a part): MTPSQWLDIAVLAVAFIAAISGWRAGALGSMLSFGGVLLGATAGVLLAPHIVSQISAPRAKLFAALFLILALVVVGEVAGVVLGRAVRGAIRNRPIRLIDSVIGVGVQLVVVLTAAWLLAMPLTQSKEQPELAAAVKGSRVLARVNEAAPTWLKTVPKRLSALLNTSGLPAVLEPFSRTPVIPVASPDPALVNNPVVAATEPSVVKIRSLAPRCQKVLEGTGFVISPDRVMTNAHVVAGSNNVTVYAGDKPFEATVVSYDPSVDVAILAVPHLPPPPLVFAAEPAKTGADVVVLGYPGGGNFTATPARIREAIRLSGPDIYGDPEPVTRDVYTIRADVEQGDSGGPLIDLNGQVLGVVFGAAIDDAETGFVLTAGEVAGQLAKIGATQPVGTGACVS
Mtb hypoxia inh = reduces hypoxia-regulated biosensor signal in M. tuberculosis | 300,000 compounds, 0.1% hits | M. tuberculosis hypoxia-regulated fluorescent reporter, fluorescence | fluorescence inhibition, % (no concentration beside the values); in the data active = fluorescence inhibition mostly above about 23%, no sharp cut-off; inactive = mostly below about 17%
GDH-TPI counter-1 = counter-screen for M. tuberculosis FBA inhibitors: GDH-TPI coupled enzymes; GDH-TPI coupled enzyme counterscreen, NADH absorbance; inhibition, % at 4.8 µM; AID 588335; 360,000 compounds, 1.2% hits; in the data active = inhibition above about 30%;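 note: 0% = DMSO wells and 100% = wells lacking the enzyme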
Mtb FBA inh = Mtb fructose-bisphosphate aldolase inhibition; P9WQA3; purified M. tuberculosis FBA, fluorescence read-out; inhibition, % at 1 µM; 360,000 compounds, 2.3% hits; AID 588726;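 note: 0% = vehicle and 100% = reference inhibitor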
Target sequence (P9WQA3 whole entry, looked up): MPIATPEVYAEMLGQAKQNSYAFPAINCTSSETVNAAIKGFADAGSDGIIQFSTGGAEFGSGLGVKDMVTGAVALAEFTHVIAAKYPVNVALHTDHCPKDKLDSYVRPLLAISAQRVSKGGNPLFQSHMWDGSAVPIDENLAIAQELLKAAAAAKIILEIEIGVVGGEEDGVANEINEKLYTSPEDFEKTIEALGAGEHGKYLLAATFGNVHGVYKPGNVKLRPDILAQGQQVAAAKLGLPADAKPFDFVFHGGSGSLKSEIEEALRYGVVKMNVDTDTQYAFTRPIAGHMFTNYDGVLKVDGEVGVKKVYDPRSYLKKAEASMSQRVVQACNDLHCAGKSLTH
FadD28 FP inh = inhibitors of Mycobacterium tuberculosis FadD28 bisubstrate binding. inhibition, % at 12.5 µM. FadD28 bisubstrate probe binding, fluorescence polarization. 360,000 compounds, 0.22% hits; in the data active = inhibition above about 8.5%, passing the limit was not always enough
Mtb UGM inh = inhibitors of M. tuberculosis UDP-galactopyranose mutase | P9WIQ1 | purified UGM, fluorescence polarization probe displacement | inhibition, % at 10 µM | 320,000 compounds, 0.06% hits; in the data active = inhibition above about 10%, passing the limit was not always enough
Mtb FBA inh conf = Mtb FBA inhibition, confirmed; inhibition, % at 1 µM; shares compounds with Mtb FBA inh; 5,600 compounds, 78% hits; purified M. tuberculosis FBA, fluorescence read-out;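 note: 0% = vehicle wells and 100% = reference inhibitor wells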
GDH-TPI counter-2 = GDH-TPI inhibition counter-screen for FBA inhibitors. shares compounds with Mtb FBA inh. GDH-TPI coupled enzyme counterscreen, fluorescence. inhibition, % at 1 µM. 5,600 compounds, 81% hits; in the data active = inhibition above about 10%
GDH-TPI dose = GDH-TPI dose response counter-screen for Mtb FBA | GDH-TPI coupled enzyme assay, fluorescence, artifact counterscreen | IC50, µM | shares compounds with Mtb FBA inh | AID 652145 | 170 compounds, 79% hits; call rule not given here
The depositor's hits bear a star; nt = no result given; + = active, no number. Compounds with a hit are over-represented: about 3.5% of the library has one in this group of screens. Cut-off read from the data, not from the text of the source, unless noted: active = inhibition above about 27%; inactive = the rest.

SMILES | Rv3671c inh | Mtb hypoxia inh | GDH-TPI counter-1 | Mtb FBA inh | FadD28 FP inh | Mtb UGM inh | Mtb FBA inh conf | GDH-TPI counter-2 | others
COc1ccc2c(COC(=O)CNS(=O)(=O)c3ccc(C)c(C)c3)cc(=O)oc2c1 | -8.0 | -13.9 | 11.1 | 72.7* | -0.5 | -0.9 | 30.9* | 27.8*
Nc1c(Cl)cc(Cl)cc1C(=O)OCC(=O)N1CCCC1 | -3.5 | 23.7 | 0.0 | 94.6* | -0.7 | nt | 137.2* | 106.6*
COc1cc2nc(N3CCNCC3)nc(N)c2cc1OC | -2.9 | 8.6 | 3.9 | 56.2* | -2.9 | -2.7 | 8.1 | -2.6
Cc1ccc(NC(=O)C2=CC=CN3CCS(=O)(=O)N=C23)cc1 | 0.3 | 10.2 | 8.1 | 1.7 | -4.8 | -2.1 | nt | nt
O=C(Oc1ccc2ccc(=O)oc2c1)c1cccs1 | 12.3 | 10.2 | 6.2 | 66.4* | 4.0 | 1.7 | 7.0 | -5.2
CCn1c2ccccc2c2cc(/C=N/n3cnnc3)ccc21 | -1.9 | nt | 46.3* | 32.5* | -4.0 | 1.3 | 58.9* | 48.1*
Cc1nn(-c2ccccc2)c(Cl)c1C=NNc1nc2ccccc2[nH]1 | nt | 15.1 | nt | nt | nt | nt | nt | nt
O=[N+]([O-])c1ccc(O)c(C=NN=C2c3ccccc3-c3ccccc32)c1 | nt | 3.0 | nt | nt | nt | nt | nt | nt
COc1cccc(C2CN(c3ccc(F)cc3F)N=C2c2cccs2)c1OC (centres undefined) | 2.3 | 3.8 | 4.6 | 85.6* | -4.9 | -1.2 | 168.5* | 120.5*
CC1CN(C(C)CO)C(=O)c2cccc(NC(=O)Nc3ccc(C(F)(F)F)cc3)c2OC1CN(C)S(=O)(=O)c1ccc(Cl)cc1 (centres undefined) | nt | 4.1 | nt | nt | nt | nt | nt | nt
COc1ccc(NC(=O)c2cccc(N3C(=O)c4cccc([N+](=O)[O-])c4C3=O)c2)cc1 | 4.6 | 5.8 | 8.9 | -3.0 | -0.7 | -2.3 | nt | nt
O=C(O)CC1c2cc(F)ccc2S(=O)(=O)N1C1CCN(Cc2ccccc2)CC1 (centres undefined) | nt | 5.9 | nt | nt | nt | nt | nt | nt
COc1cc(C)cc2oc(=O)c(CC(=O)N3C[C@H]4C[C@@H](C3)c3cccc(=O)n3C4)c(C)c12 | -4.7 | nt | 3.9 | 80.6* | -3.2 | 2.8 | 139.0* | 123.6*
COc1ccc(-c2ccc(CCC(=O)O)n2CC(C)C)cc1 | -4.5 | 8.0 | -11.6 | 40.9* | 3.1 | 1.8 | 47.5* | 29.8*
Cc1cccc(NC(=O)COc2ccc(Br)cc2C=NO)c1 | nt | 3.8 | nt | nt | nt | nt | nt | nt
C=C(C)c1cccc(C(C)(C)NC(=O)Nc2ccc(C)cn2)c1 | -3.7 | 6.6 | -1.1 | -0.2 | -1.8 | nt | nt | nt
Cc1cccc(NC(=O)c2cc3c(s2)-c2c(C)cccc2OC3)n1 | -2.6 | 13.6 | 22.1 | 13.6 | -1.3 | -1.3 | nt | nt
Cc1nc2c(c(=O)n1CCC(C)C)c1nc3ccccc3nc1n2CC1CCCO1 (centres undefined) | -3.3 | -7.1 | 4.6 | 19.0 | -1.0 | 1.6 | nt | nt
Cc1csc2ncc(C(=O)NCCC(c3ccccc3)c3ccccc3)c(=O)n12 | -10.3 | 7.7 | 18.8 | 33.5* | -6.0 | -0.1 | 100.8* | 56.7*
c1ccc2nc3[nH]cnc3nc2c1 | -0.6 | -1.4 | 21.2 | 42.0* | -0.8 | 2.8 | 154.4* | 101.3*
NS(=O)(=O)c1ccc(C(=O)Nc2ccc(-c3nc4cccnc4s3)cc2)cc1 | -3.1 | 0.1 | 15.0 | 18.5 | -2.1 | 2.5 | nt | nt
CCOC(=O)C(=CNc1ccc(C#N)cc1)C(=O)OCC | 8.5 | nt | 23.2 | -2.9 | 0.3 | 2.3 | nt | nt
COc1ccc(OC)c2c1sc(=NC(=O)C1CC1)n2C | 1.4 | 5.6 | 20.8 | 5.1 | -1.8 | 0.5 | nt | nt
CN(CCC#N)C(=O)COC(=O)c1cc(Cl)cc(Cl)c1N | 7.3 | 16.8 | 4.4 | 93.1* | -1.5 | 0.5 | -1.8 | -5.4
CC(=O)NNC(=S)Nc1cc(S(=O)(=O)N(C)C)ccc1C | -8.9 | 7.4 | 8.1 | 1.7 | -1.0 | 1.4 | nt | nt
SMILES | Rv3671c inh | Mtb hypoxia inh | GDH-TPI counter-1 | Mtb FBA inh | FadD28 FP inh | Mtb UGM inh | Mtb FBA inh conf | GDH-TPI counter-2 | others
CC(=NNC(=O)c1cc(C(C)(C)C)[nH]n1)C12CC3CC(CC(C3)C1)C2 | nt | 11.7 | nt | nt | nt | nt | nt | nt
COc1ccc(CNC(=O)C[C@H]2C[C@H](C(=O)N3CCCCC3)[C@@]3(C)c4[nH]c5cc(-c6ccco6)ccc5c4CCN3C2=O)cc1OC | nt | -10.1 | 10.4 | 28.1* | -0.8 | nt | 78.7* | 56.4*
Cc1csc2ncc(C(=O)NCCc3ccccc3)c(=O)n12 | 5.8 | 14.7 | 29.1 | 51.7* | -2.8 | 1.9 | 122.1* | 103.7*
Cn1nc(/C=C/c2ccccc2)ccc1=O | -9.3 | 4.7 | 0.0 | 30.9* | -2.7 | -1.0 | 63.5* | 56.2*
CCCCc1c(C)c(C#N)c2[nH]c3ccccc3n2c1=O | -7.1 | 4.8 | 9.5 | 76.8* | -2.2 | -1.4 | -3.7 | -5.3
CC(=O)N1N=C(c2ccccc2)OC12CCCC2 | 0.9 | 12.7 | -2.2 | 0.3 | 0.3 | 0.7 | nt | nt
CN1C(=O)c2ccccc2N(C)C1c1cccc(O)c1 (centres undefined) | -1.0 | nt | -1.5 | 58.6* | -4.4 | 3.4 | 0.0 | -4.2
CCCCCCSc1cccc(-c2nc3cc(C)ccn3c2NCc2ccccc2)c1 | 4.8 | 0.9 | 18.7 | 27.8* | -1.6 | 1.9 | 121.6* | 104.4*
O=C(NN=Cc1ccc(OC(=O)c2cccc(Br)c2)cc1)c1cccnc1 | nt | -6.9 | nt | nt | nt | nt | nt | nt
CCCc1cc(CCC)n2nc(N)nc2n1 | nt | nt | 4.9 | 31.9* | -1.9 | nt | + | 178.8*
COc1ccc(/C=C2/C(=N)N3N=C(CC(=O)N4CCCC4)SC3=NC2=O)cc1 | 3.1 | 7.9 | 10.2 | -0.7 | -3.5 | 2.2 | nt | nt
Cc1cc(C)nc(N=C(NC(=O)C(C)(C)C)Nc2ccc(F)cc2)n1 | nt | 0.0 | nt | nt | nt | nt | nt | nt
O=C(NCc1ccccc1)C1=CC(c2ccc3c(c2)OCO3)CC(OCCCCO)O1 (centres undefined) | nt | 15.7 | nt | nt | nt | nt | nt | nt
Cc1cc(C)c(C2=CC(=O)CC(c3ccc4c(c3)OCO4)C2)c(C)c1 (centres undefined) | nt | 5.0 | nt | nt | nt | nt | nt | nt
CC(=NNC(=O)c1ccc(O)cc1)c1ccc(NC(=O)Cc2ccccc2)cc1 | nt | 6.0 | nt | nt | nt | nt | nt | nt
CCN1CCN(S(=O)(=O)c2ccc3c4c(cccc24)C(=O)N3CC)CC1 | -4.2 | 3.8 | 1.3 | 29.2* | 0.8 | 2.3 | 158.0* | 149.4*
O=C(c1ccc(F)cc1)c1cc2ccc(O)cc2oc1=O | -4.0 | -3.8 | 10.0 | -5.9 | 0.3 | 0.0 | nt | nt
CCOC(=O)C1=C(C)N=c2sc(=Cc3ccc(OCC(=O)O)cc3)c(=O)n2C1c1ccc(F)cc1 (centres undefined) | nt | -16.1 | nt | nt | nt | nt | nt | nt
Fc1ccc(Nc2nnc(-c3ccncc3)s2)cc1Cl | nt | nt | 19.6 | 2.4 | 0.8 | nt | nt | nt
OCCN(CCO)c1ccc2ccccc2c1 | 1.6 | 13.6 | 2.2 | 109.4* | 0.2 | 0.1 | 33.2* | 27.4*

Screens deposited in PubChem by several laboratories.
